NR3A LBD binder = NR3A (human) ligand-binding domain modulation; NR3A LBD differential scanning fluorimetry, Tm shift; 0% = protein alone, 100% = glycine-bound protein; Tm shift relative to glycine control, % at 25 µM; 340,000 tested, 2.5% active;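 active = melting temperature shift of at least 10% of the positive control shift, at one fixed dose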
ADAM10 inh = inhibitors of human ADAM10; inhibition, % at 7 µM; 370,000 tested, 0.62% active; recombinant ADAM10, EDANS/DABCYL FRET peptide cleavage, 3 h;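 active = inhibition above a per-campaign cutoff equal to the mean of compounds falling between control-based bounds plus 3 SD, cut at about 20% in these data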;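 note: 0% = DMSO wells while the 100% control is not disclosed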
proKLK7 act = proKLK7 (human) activation, primary screen. activation, % at 7 µM. 370,000 tested, 0.9% active. purified proKLK7, EDANS-DABCYL substrate fluorescence; 100% is mature enzyme control, 0% vehicle;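 active = activation above the mean of all tested compounds plus 3 SD, computed per campaign excluding outliers beyond control limits, cut at about 13% in these data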
AHR activator = activators of human aryl hydrocarbon receptor; activation, % at 5 µM; AID 2796; 320,000 tested, 2.5% active; P35869; AHR-responsive luciferase reporter cells, luminescence; in the data active = activation above about 47%;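 note: 0% = vehicle wells and 100% = reference agonist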
Target sequence (P35869 whole entry, looked up): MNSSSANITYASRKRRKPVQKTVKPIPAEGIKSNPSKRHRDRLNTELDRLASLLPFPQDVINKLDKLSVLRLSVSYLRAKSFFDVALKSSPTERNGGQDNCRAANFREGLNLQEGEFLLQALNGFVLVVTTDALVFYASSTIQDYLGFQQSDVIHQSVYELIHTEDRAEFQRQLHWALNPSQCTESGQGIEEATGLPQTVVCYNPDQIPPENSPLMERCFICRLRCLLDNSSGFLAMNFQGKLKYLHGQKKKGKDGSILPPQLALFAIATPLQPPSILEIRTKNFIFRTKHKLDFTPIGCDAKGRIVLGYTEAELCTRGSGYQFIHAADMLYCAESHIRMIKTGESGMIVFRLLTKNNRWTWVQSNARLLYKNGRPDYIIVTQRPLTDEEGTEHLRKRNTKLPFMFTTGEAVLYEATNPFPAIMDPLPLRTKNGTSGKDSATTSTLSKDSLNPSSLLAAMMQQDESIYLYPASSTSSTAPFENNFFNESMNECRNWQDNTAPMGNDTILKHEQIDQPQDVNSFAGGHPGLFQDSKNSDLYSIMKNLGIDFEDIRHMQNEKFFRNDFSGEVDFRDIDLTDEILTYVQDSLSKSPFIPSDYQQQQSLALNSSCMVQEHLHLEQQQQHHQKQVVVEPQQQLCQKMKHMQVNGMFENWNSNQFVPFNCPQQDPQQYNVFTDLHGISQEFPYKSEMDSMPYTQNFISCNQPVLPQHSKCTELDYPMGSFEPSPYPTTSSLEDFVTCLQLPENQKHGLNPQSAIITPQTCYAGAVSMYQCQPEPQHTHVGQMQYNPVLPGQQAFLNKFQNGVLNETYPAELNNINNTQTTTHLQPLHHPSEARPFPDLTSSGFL
ADAM17 inh = inhibits human ADAM17; 370,000 tested, 0.83% active; P78536; recombinant ADAM17, EDANS/DABCYL FRET peptide cleavage; inhibition, % at 6.95 µM;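 active = inhibition above the mean of compounds lying between control limits plus 3 SD, set per campaign, cut at about 8.5% in these data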;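 note: 0% = DMSO-only wells as the low control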
rCAG binder = molecules binding r(CAG) RNA repeats | 370,000 tested, 1.3% active | inhibition, % at 3 µM | r(CAG) RNA repeat, TO-PRO-1 dye displacement fluorescence | AID 651821;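 active = inhibition above the plate cutoff, the mean of all test compounds on that plate plus 3 SD, cut at about 35% in these data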;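 note: 0% = DMSO alone and 100% = 100 µM mitoxantrone as full dye displacement; higher means more dye released from RNA so lower well fluorescence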
rCAG binder conf = r(CAG) RNA repeat binding, confirmation; shares compounds with rCAG binder; TO-PRO-1 dye displacement fluorescence; inhibition, % at 3 µM; 4,300 tested, 70% active; AID 652065;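 active = inhibition above a per-plate cutoff, the mean inhibition of sample wells plus 3 SD, cut at about 35% in these data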;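 note: loss of TO-PRO-1 fluorescence as compound displaces dye from 1x1 AA loop RNA; 0% = DMSO only wells and 100% = 100 µM mitoxantrone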
DNA CAG counter = counter-screen for rCAG RNA binders: DNA CAG dye complex inhibitors; d(CAG) DNA oligo TO-PRO-1 dye displacement, fluorescence; AID 652068; 4,300 tested, 94% active; inhibition, % at 3 µM; shares compounds with rCAG binder;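 active = inhibition above its plate's cutoff, the mean test-well inhibition plus 3 SD, cut at about 4.8% in these data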;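 note: 0% = DNA dye mix with DMSO and 100% = 100 µM mitoxantrone; hits displace the dye from DNA and so lower well fluorescence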
An asterisk follows results filed as active; i = inactive; / = no result given. A selection: hits, their analogues and other compounds. The true share with any hit is near 7%.

SMILES | NR3A LBD binder | ADAM10 inh | proKLK7 act | AHR activator | ADAM17 inh | rCAG binder | rCAG binder conf | DNA CAG counter
N#CC1=C(S)N(c2ccccc2)C(c2ccc(-c3ccc(Cl)c(Cl)c3)o2)NC1=O (stereo not given) | -2.2 | -29.0 | 0.0 | 23.7 | -4.9 | 84.3* | 91.3* | 78.5*
CCOc1ccc(-n2c(SCC(=O)NN=Cc3ccc(C(=O)O)cc3)nnc2-c2cccnc2)cc1 | / | -2.8 | 0.4 | / | 1.2 | 15.3 | / | /
O=[N+]([O-])c1ccc(COc2ccccc2CO)cc1 | / | 10.6 | 0.7 | / | 4.5 | 1.6 | / | /
CCCCC[C@@H]1C=C(C(=O)O)[C@H](c2ccc3c(c2)OCO3)N1S(=O)(=O)c1ccc(C)cc1 | -1.7 | -0.1 | 0.2 | -0.3 | -0.1 | 64.7* | 53.8* | 20.7*
O=C(Nc1ccccc1C(=O)O)/C(=C/c1ccc(Cl)cc1Cl)NC(=O)c1ccco1 | -1.6 | 9.0 | 0.4 | -1.2 | -2.6 | 52.1* | 26.5 | 6.0*
COC(=O)c1sc(NC(=S)NNC(=O)c2c(Br)c(C)nn2C)c(C(=O)OC)c1C | 11.8* | 0.2 | -0.3 | 3.9 | 2.4 | 69.2* | 90.1* | 70.1*
CC(/C=C/c1ccco1)=N\NC(=O)c1cc(Cl)ccc1O | -1.0 | -98.1 | 1.6 | 11.1 | -28.1 | 49.1* | 36.6* | 15.7*
CC(C)C[C@@H]1COc2cc(Br)ccc2S(=O)(=O)N1Cc1cn(CCC2OCCCO2)nn1 | / | -14.5 | -0.1 | / | -8.7 | 4.3 | / | /
O=C(/C=C/c1cccs1)Nc1sc2c(c1C(=O)O)CCCC2 | -1.6 | 4.1 | -0.4 | 9.7 | 3.5 | 53.0* | 28.1 | 6.7*
CCCn1cc(C(=O)Nc2ccc(Oc3cccnc3)cc2)c2ccccc21 | / | 0.9 | -0.2 | / | 2.1 | 8.2 | / | /
COc1ccc(C(=O)NNC(=O)C(=O)Nc2cccc3ccccc23)cc1 | 1.0 | 1.9 | -0.6 | -0.9 | 1.9 | 5.5 | / | /
COc1ccc(CN2C[C@H](COCc3ccccc3)Oc3cccc(Oc4ccc(C(C)C)cc4)c3S2(=O)=O)cc1 | / | -9.5 | 0.1 | / | -1.8 | 5.6 | / | /
CCOC(=O)CC(=O)CSc1ncnc2c1nnn2-c1ccc(OC)cc1 | -0.4 | 6.9 | 0.0 | -4.8 | 3.7 | 14.6 | / | /
O=C(Nc1nc(-c2ccccc2)cs1)c1ccccc1NS(=O)(=O)c1ccc(F)cc1 | 31.6* | -203.6 | -1.1 | 23.5 | -102.0 | 89.3* | 88.9* | 69.6*
N#CC(C#N)=NNc1ccc(S(=O)(=O)N2CCCCC2)cc1 | 12.0* | 12.0 | 0.1 | -3.2 | 2.6 | 45.5* | 41.2* | 15.3*
O=C(NC(C(=O)N/N=C/c1cc([N+](=O)[O-])ccc1O)c1n[nH]c(=O)c2ccccc12)c1ccccc1 (stereo not given) | 6.9 | 6.7 | 0.4 | 5.0 | 3.8 | 84.2* | 66.4* | 28.1*
O=C(N[C@@H](Cc1cccnc1)C(=O)N1CCC[C@H]1C(=O)NC1CCCC1)c1ccccc1 | / | -7.1 | 0.2 | / | -6.9 | 0.3 | / | /
COC(=O)c1ccc(C(=O)OC)c(NC(=O)Cc2cccs2)c1 | / | -187.9 | -0.2 | / | -45.1 | 38.7* | 23.2 | 17.4*
CCCC[C@@H]1C=C(C(=O)O)[C@H](c2ccc(Br)cc2)N1S(=O)(=O)c1ccc(C)cc1 | -1.9 | 4.8 | 0.2 | -1.3 | -0.6 | 53.0* | 54.2* | 19.1*
C[C@@H]1CN([C@H](C)CO)C(=O)CCCn2nncc2CO[C@@H]1CN(C)C(=O)Nc1ccccc1 | / | -0.6 | -0.4 | / | -4.5 | 3.0 | / | /
C/C=C1\NC(=O)[C@H](C)NC(=O)[C@@H](NC(=O)[C@@H](Cc2ccc(O)cc2)NC(=O)[C@@H](NC(=O)/C(C)=C/C)C(C)C)[C@@H](C)OC(=O)[C@H](CCCCc2ccc(O)cc2)NC(=O)[C@@H](CCC(=O)O)NC1=O | 0.8 | -5.1 | 0.6 | -1.7 | 4.7 | 35.8* | 34.2 | 6.7*
COc1ccc(CNC(=O)N(C)C[C@@H]2OCc3ccccc3-c3c(n(C)c4ccccc34)C(=O)N([C@@H](C)CO)C[C@@H]2C)cc1 | / | -6.5 | 0.2 | / | -1.7 | 5.8 | / | /
CCc1ccc([C@@H]2CC=C(C(=O)O)[C@H](c3cccc(Cl)c3)N2S(=O)(=O)c2ccc(C)cc2)cc1 | -10.4 | -1.7 | -1.4 | -0.9 | 1.0 | 81.6* | 76.1* | 35.5*
COc1cccc(-c2nnc(Nc3nc4c(F)cccc4s3)o2)c1 | -5.4 | -25.5 | -4.4 | 64.4* | -9.2 | 73.4* | 67.0* | 22.8*
N#Cc1cccc(Cn2ccc3ccc(-c4ccc5ccn(Cc6ccccc6)c5c4)cc32)c1 | / | -52.4 | -3.4 | / | -18.8 | 20.2 | / | /
SMILES | NR3A LBD binder | ADAM10 inh | proKLK7 act | AHR activator | ADAM17 inh | rCAG binder | rCAG binder conf | DNA CAG counter
COc1ccc(NC(=O)c2cc(-c3ccccn3)nc3ccccc23)cc1S(=O)(=O)N(C)C | -0.3 | 0.0 | -0.6 | 11.1 | 1.4 | 7.4 | / | /
COc1ccc(NC(=O)CCC(=O)c2cccs2)cc1Cl | -0.4 | 4.5 | -0.1 | -1.2 | -6.0 | 1.4 | / | /
CCN(CC)CCCNC(=O)CSc1nnc(-c2ccncc2)n1-c1ccc(OC)cc1 | / | -2.6 | 0.1 | / | -4.4 | 0.0 | / | /
COC(=O)[C@]12C[C@H](CC(=O)NCCCCc3ccccc3)C(=O)N(CCC3=CCCCC3)C1=C[C@H](COCc1ccccc1)O[C@@H]2C | / | -4.1 | -0.1 | / | 1.9 | 6.6 | / | /
COc1ccc2c3c([nH]c2c1)[C@]1(NCC3)C(=O)N(C)c2ccc(Cl)cc21 | / | 6.1 | 0.4 | / | -1.1 | 0.4 | / | /
CCOc1ccc2sc(NS(=O)(=O)c3ccc(OC)c(OC)c3)nc2c1 | 0.6 | 2.6 | -0.2 | 17.4 | 3.9 | 52.1* | 26.0 | 5.9*
O=C(N/N=C\c1cccnc1)c1ccc(Cl)cc1Cl | 4.9 | / | / | 4.3 | / | / | / | /
CC(C)C[C@H]1COc2cccc(F)c2S(=O)(=O)N1Cc1cn(CCC2OCCO2)nn1 | / | -0.2 | 0.1 | / | -2.7 | 1.7 | / | /
Cc1cccc(Cl)c1-n1nnnc1C1(C)CSCC(=O)N1Cc1ccc(F)cc1 (stereo not given) | / | 0.0 | 0.3 | / | -1.4 | 8.5 | / | /
O=C(C(=O)N1CCC(CNC(=O)c2cccs2)CC1)c1cc2ccccc2o1 | / | 2.5 | 0.1 | / | -1.1 | 4.9 | / | /
CC(c1ccccc1)n1cc(C(=O)NCCCN2CCCC2)nn1 (stereo not given) | / | -1.1 | 0.0 | / | -0.1 | 1.6 | / | /
Cc1noc(NS(=O)(=O)c2ccc(NC(=O)c3cc(S(=O)(=O)N(C)c4ccccc4)ccc3Cl)cc2)c1C | 0.2 | 6.9 | -0.1 | / | 1.2 | 76.8* | 75.8* | 40.8*
CCC(NC(=O)Cc1c(C)c2ccc(OC)c(C)c2oc1=O)C(=O)NC(Cc1ccc(Cl)cc1)C(=O)O (stereo not given) | -0.7 | i | 6.2 | -1.1 | -256.2 | 35.6* | 40.8* | 8.8*

Screening results as filed in PubChem BioAssay.
